Experiment [1] in a line: UKN5_HCS_SBAD2_neurite_outgrowth: University of Konstanz (UKN) Leist Lab Neurite Outgrowth Assay in human iPSC-derived immature Dorsal Root Ganglia Neurons (UKN5) (AID 2284070). The settings on record: actives raise or lower the signal. The procedure, abridged: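 Read-out: calcein-AM-stained neurite area by high-content imaging, Hoechst H-33342 for viability, after 24 h exposure of iPSC-derived immature dorsal root ganglia neurons. Activity fitted in both directions relative to DMSO baseline.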

Experiment [2] can be described thus: UKN2_HCS_IMR90_neural_migration: University of Konstanz (UKN) Leist Lab Neural Crest Cell Migration Assay in human induced IMR90 Pluripotent Stem Cells (UKN2) (AID 2284204). The settings on record: actives raise or lower the signal. The procedure, abridged:
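Migration of human IMR90-derived neural crest cells into a stopper-defined gap is imaged after 24 h chemical treatment. Activity is fitted bidirectionally relative to DMSO.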

Experiment [3] is described as follows: UKN4_HCS_LUHMES_neurite_outgrowth: University of Konstanz (UKN) Leist Lab Neurite Outgrowth Assay in human LUHMES cells (UKN4) (AID 2284206). The settings on record: actives raise or lower the signal. The procedure, abridged:
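Day 0 switch to differentiation medium; day 2 replate (30000 cells/well) without cAMP and GDNF; compounds added 30 min–2 h later. At 23.5 h, 30 min calcein-AM/H-33342 live stain, then imaging.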

Experiment [4] can be described thus: CCTE_Mundy_HCI_Cortical_Synap_Neur_Matur_NeuriteSpotCountPerNeuriteLength: CCTE's Synaptogenesis and Neurite Maturation Assay in rat cortical cells for Neurite Spot Count per Neurite Length, Mundy Lab (AID 2284210). The method, boiled down:
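Primary rat cortical neurons, compound exposure DIV 7–12, 288.33 h endpoint. Hoechst, anti-MAP2 and anti-synaptophysin labelling; neurite-associated puncta per neurite length scored by automated imaging relative to DMSO controls.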

Experiment [5] is described as follows: CCTE_Mundy_HCI_Cortical_Synap_Neur_Matur_BPCount: CCTE's Synaptogenesis and Neurite Maturation Assay in rat cortical cells for Branch Point Count, Mundy Lab (AID 2284211). The procedure, abridged:
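Rat primary cortical cultures, AraC added DIV 5; chemicals dosed DIV 7 through DIV 12. Fixed cells stained for MAP2, synaptophysin and Hoechst; neurite branch points counted by automated high-content imaging, fitted relative to DMSO.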

Experiment [6] in a line: CCTE_Mundy_HCI_Cortical_NOG_NeuriteCount: CCTE's Neurite Outgrowth Assay in rat cortical cells for Neurite Count, Mundy Lab (AID 2284212).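 Also: cells fixed about two days after chemical exposure began.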 The method, boiled down:
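Neurite number per cell from high-content imaging of betaIII-tubulin immunostaining, with Hoechst nuclear counterstain.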

Experiment [7] is described as follows: CCTE_Mundy_HCI_Cortical_NOG_NeuriteLength: CCTE's Neurite Outgrowth Assay in rat cortical cells for Neurite Length, Mundy Lab (AID 2284213).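 Also: neurites imaged about 48 to 50 h after chemical exposure began.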 The method, boiled down: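 Neurite length was read by high-content imaging of βIII-tubulin-labelled neurites in rat primary cortical cultures. Activity was fitted relative to DMSO.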
Experiment [8] can be described thus: CCTE_Mundy_HCI_Cortical_Synap_Neur_Matur_NeuriteLength: CCTE's Synaptogenesis and Neurite Maturation Assay in rat cortical cells for Neurite Length, Mundy Lab (AID 2284214). The procedure, abridged:
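Rat cortical neurons, AraC at DIV 5; compound + media change DIV 7, end DIV 12 (288.33 h). Fix, MAP2/synaptophysin/Hoechst immunostain, automated HCI of neurite length vs DMSO.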

Experiment [9] is described as follows: CCTE_Mundy_HCI_Cortical_Synap_Neur_Matur_NeuriteSpotCountPerNeuron: CCTE's Synaptogenesis and Neurite Maturation Assay in rat cortical cells for Neurite Spot Count per Neuron Count, Mundy Lab (AID 2284215). The method, boiled down:
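Rat primary cortical cultures given AraC at DIV 5, dosed from DIV 7 to DIV 12 with media change. Fixed, stained for MAP2, synaptophysin and Hoechst; neurite-associated synaptophysin puncta per neuron quantified by high-content imaging versus DMSO.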

The nature of experiment [10]: CCTE_Mundy_HCI_Cortical_Synap_Neur_Matur_SynapseCount: CCTE's Synaptogenesis and Neurite Maturation Assay in rat cortical cells for Synapse Count, Mundy Lab (AID 2284218). The procedure, abridged: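 Primary rat cortical culture; AraC DIV 5 to arrest glia; compound + media change DIV 7; terminated DIV 12. PFA/Hoechst fix, anti-MAP2 + anti-synaptophysin immunostain; HCI synapse count/neuron; DMSO = baseline.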

A short description of experiment [11]: CCTE_Mundy_HCI_hN2_NOG_NeuriteCount: CCTE's Neurite Outgrowth Assay in human hN2 cells for Neurite Count, Mundy Lab (AID 2284219; active = hit-call score of the fitted dose curve at least 0.9, where 1 is the maximum). The procedure, abridged: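 In this morphology assay, hNP1-derived neurons received test chemical 2 h post-plating and were fixed two days later in warm paraformaldehyde/sucrose containing Hoechst 33342. Neurites, labelled by rabbit anti-βIII-tubulin (1:800) and Alexa Fluor-488 (1:500), were counted automatically.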

Experiment [12] in a line: CCTE_Mundy_HCI_hN2_NOG_NeuriteLength: CCTE's Neurite Outgrowth Assay in human hN2 cells for Neurite Length, Mundy Lab (AID 2284220; active = hit-call score of the fitted dose curve at least 0.9, where 1 is the maximum). The procedure, abridged:
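Plate hNP1-derived neurons, then add chemical 2 h later as a 1/10 dilution. Stain with anti-βIII-tubulin then Alexa Fluor-488 secondary, and image automatically to measure neurite length.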

Experiment [13] in a line: CCTE_Mundy_HCI_hN2_NOG_NeuronCount: CCTE's Neurite Outgrowth Assay in human hN2 cells for Neuron Count, Mundy Lab (AID 2284221; active = hit-call score of the fitted dose curve at least 0.9, where 1 is the maximum). The method, boiled down:
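Read-out is the number of betaIII-tubulin-positive neurons imaged by automated high-content analysis, with DMSO as negative control.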

A short description of experiment [14]: CCTE_Mundy_HCI_Cortical_Synap_Neur_Matur_NeuriteCount: CCTE's Synaptogenesis and Neurite Maturation Assay in rat cortical cells for Neurite Count, Mundy Lab (AID 2284222). The procedure, abridged:
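Chemical exposure runs DIV 7–12 in rat cortical cultures, glia suppressed by AraC at DIV 5; measurement is at DIV 12. Imaging-derived neurite counts are fitted against DMSO baseline.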

A short description of experiment [15]: CCTE_Mundy_HCI_Cortical_Synap_Neur_Matur_CellBodySpotCount: CCTE's Synaptogenesis and Neurite Maturation Assay in rat cortical cells for Cell Body Spot Count, Mundy Lab (AID 2284223). The procedure, abridged:
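Primary rat cortical cultures, AraC added at DIV 5; dosed DIV 7 through DIV 12 […]. Fixed, stained for MAP2 and synaptophysin with Hoechst; cell body-associated synaptophysin puncta per neuron counted by high-content imaging, loss vs DMSO.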

Experiment [16] is described as follows: CCTE_Mundy_HCI_hNP1_Pro_ResponderAvgInten: CCTE's Proliferation Assay in human neuroprogenitor cells, Mundy Lab (AID 2284224; active = hit-call score of the fitted dose curve at least 0.9, where 1 is the maximum). The method, boiled down: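 Proliferation was scored as BrdU labelling intensity in human neural progenitors derived from WA09 embryonic cells, measured 26.25 hours after chemical dosing. Activity was fitted relative to DMSO.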
Experiment [17] is described as follows: UKN4_HCS_LUHMES_cell_viability: Viability Assessment in the University of Konstanz (UKN) Leist Lab Neurite Outgrowth Assay in human LUHMES cells (UKN4) (AID 2284232). The method, boiled down: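 Fluorescence intensity from high-content imaging of Hoechst H-33342/calcein-AM-stained cells served as the viability read-out. Human LUHMES precursors were differentiated 2 days, replated and treated 24 h; curves were fitted bidirectionally against DMSO.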

Experiment [18] in a line: UKN2_HCS_IMR90_cell_viability: Viability Assessment in the University of Konstanz (UKN) Leist Lab Neural Crest Cell Migration Assay in human induced IMR90 Pluripotent Stem Cells (UKN2) (AID 2284233).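 Also: viability of neural crest cells differentiated from IMR90 iPSC measured by calcein-AM fluorescence imaging; cells exposed to compound for 24 h after a 24 h migration phase.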 The method, boiled down:
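Human IMR90-derived neural crest cells were allowed to migrate for 24 h into a cell-free zone, then exposed to test chemicals for 24 h. Calcein-AM and Hoechst staining with high-content imaging gave viability, analysed against DMSO baseline.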

A short description of experiment [19]: CCTE_Mundy_HCI_Cortical_NOG_NeuronCount: CCTE's Neurite Outgrowth Assay in rat cortical cells for Neuron Count, Mundy Lab (AID 2284236; active = hit-call score of the fitted dose curve at least 0.9, where 1 is the maximum;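 also: neurons counted by imaging betaIII-tubulin and Hoechst stained cortical cells; cells exposed to compound for about 48 hours before fixation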). The method, boiled down:
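Read-out: neuron number by high-content imaging of betaIII-tubulin (Alexa Fluor-488) and Hoechst-labelled rat primary cortical cells.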

The nature of experiment [20]: CCTE_Mundy_HCI_Cortical_NOG_BPCount: CCTE's Neurite Outgrowth Assay in rat cortical cells for Branch Point Count, Mundy Lab (AID 2284237).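 Also: branch points counted about two days after chemical exposure.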 The procedure, abridged:
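Measured 50.33 h after dosing, this morphology endpoint uses rat primary cortical cultures labelled for betaIII-tubulin. Branch points are quantified by high-content imaging, with DMSO as negative control and baseline.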

A word on the AC50: it is the midpoint of the concentration-response curve, whichever way the signal moves.

Inconclusive results are not listed. The source made the active and inactive calls. The calls were made as follows, unless noted: active = hit-call score of the fitted dose curve at least 0.9, where 1 is the maximum; inactive = score below 0.9.

Turning to `CNCCC(Oc1ccc(C(F)(F)F)cc1)c1ccccc1` (stereo not given), the concentration at half-maximal activity (AC50) in experiment [1] was 12.7 µM (active); in experiment [2] it was 15 µM (active); in experiment [3] it was 7.3 µM (active); in experiment [4], 12 µM (active); in [5] it was 6.57 µM (active); in [6], 14.7 µM (active). Moreover, the AC50 in experiment [7] is 12.2 µM (active); in experiment [8], 6.03 µM (active); in [9] it was 8.96 µM (active); in experiment [10], 9.16 µM (active); in [11] it was 12.3 µM (active); in [12] it was 12.9 µM (active). Also, the half-maximal activity concentration (AC50) in [13] was 11 µM (active); in experiment [14], 11.6 µM (active); in experiment [17], 18.6 µM (active); in [18], 24.8 µM (active); in experiment [19] it was 16 µM (active); in experiment [20] it was 10.9 µM (active). Further, the outcome in [15] and in experiment [16] was inactive.

The record behind these values is PubChem BioAssay (EPA / NIEHS).
